Values joined by “and” are separate entries in the source; they are usually repeats but may differ in a detail not shown here. Identical values can stand only once. Among all 5,500 compounds or so, about 2,000 (36%) were called active. Not shown: some 18% with an inconclusive outcome. No stated cut-off is given here; in the data, active means normalized growth mostly below about 0.91 (no sharp cut-off); inconclusive means no clear call, values can overlap the other calls; inactive means mostly above about 0.92. Some of the results follow.
Test: chemical genetic growth profiling, strain panel (AID 1159580);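 further: tested at 20 µM; growth read once vehicle control cultures reached saturation at 30 °C; 1 = growth at the plate median or of vehicle wells; lower values mean less growth of the strain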
Settings: S. cerevisiae deletion strains, growth OD

Measured: normalized growth

Cc1cc(=O)n(-c2ccccc2)n1C
inactive: locus YAL013W, strain DEP1, active compounds read low 1.02 | locus YAL021C, strain ccr4, active compounds read low 0.962 | locus YAL026C, strain drs2, active compounds read low 1 | locus YAL030W, strain snc1, active compounds read low 1 | locus YBL061C, strain skt5, active compounds read low 0.992 | locus YBR009C, strain hhf1, active compounds read low 1.06 | locus YBR021W, strain FUR4, active compounds read low 1 | locus YBR023C, strain chs3, active compounds read low 0.987 | locus YBR171W, strain sec66, active compounds read low 0.987 | locus YBR229C, strain ROT2, active compounds read low 1.01 | locus YBR231C, strain swc5, active compounds read low 1.01 | locus YBR279W, strain paf1, active compounds read low 0.995 | locus YCL011C, strain gbp2, active compounds read low 0.995 | locus YCL016C, strain dcc1, active compounds read low 0.979 | locus YCL029C, strain bik1, active compounds read low 0.996 | locus YCL061C, strain MRC1, active compounds read low 0.981 | locus YCL069W, strain vba3, active compounds read low 0.997 | locus YCR088W, strain abp1, active compounds read low 0.991 | locus YDL005C, strain med2, active compounds read low 0.991 | locus YDL035C, strain GPR1, active compounds read low 1.04 | locus YDL040C, strain nat1, active compounds read low 0.991 | locus YDL074C, strain BRE1, active compounds read low 1.02 | locus YDL101C, strain DUN1, active compounds read low 0.999 | locus YDL185W, strain tfp1, active compounds read low 0.994 | locus YDL192W, strain arf1, active compounds read low 0.989 | locus YDR001C, strain nth1, active compounds read low 0.983 | locus YDR069C, strain doa4, active compounds read low 1.02 | locus YDR101C, strain arx1, active compounds read low 0.983 | locus YDR137W, strain rgp1, active compounds read low 0.978 | locus YDR159W, strain sac3, active compounds read low 1.01 | locus YDR162C, strain NBP2, active compounds read low 1.04 | locus YDR195W, strain ref2 0.998 | locus YDR297W, strain sur2, active compounds read low 0.99 | locus YDR318W, strain mcm21, active compounds read low 0.989 | locus YDR334W, strain swr1, active compounds read low 0.986 | locus YDR335W, strain msn5, active compounds read low 0.992 | locus YDR388W, active compounds read low 0.986 | locus YDR392W, strain spt3, active compounds read low 0.94 | locus YDR502C, strain sam2, active compounds read low 0.994 | locus YEL003W, strain gim4, active compounds read low 1 | locus YEL037C, strain rad23, active compounds read low 0.995 | locus YEL061C, strain CIN8 (second series), active compounds read low 0.99 | locus YEL061C, strain CIN8, active compounds read low 1 | locus YER015W, strain faa2, active compounds read low 0.985 | locus YER016W, strain bim1, active compounds read low 0.996 | locus YER110C, active compounds read low 0.987 | locus YER111C, strain swi4, active compounds read low 0.984 | locus YER155C, strain BEM2 (second series), active compounds read low 1.01 | locus YER155C, strain BEM2, active compounds read low 1 | locus YER167W, strain BCK2, active compounds read low 1.02 | locus YFR010W, strain ubp6, active compounds read low 1 | locus YGL078C, strain dbp3, active compounds read low 0.982 | locus YGL086W, strain mad1, active compounds read low 0.989 | locus YGL167C, strain pmr1, active compounds read low 0.996 | locus YGL173C, strain kem1, active compounds read low 0.992 | locus YGL227W, strain vid30, active compounds read low 0.993 | locus YGL240W, strain doc1, active compounds read low 1 | locus YGL248W, strain PDE1, active compounds read low 0.999 | locus YGL253W, strain hxk2, active compounds read low 0.975 | locus YGR078C, strain PAC10, active compounds read low 1 | locus YGR135W, strain pre9, active compounds read low 1 | locus YGR229C, strain SMI1, active compounds read low 1.04 | locus YGR252W, strain gcn5, active compounds read low 1 | locus YHR013C, strain ard1, active compounds read low 0.982 | locus YHR027C, strain rpn1, active compounds read low 1.02 | locus YHR030C, strain SLT2, active compounds read low 1.01 and 0.973 | locus YHR079C, strain IRE1 (second series), active compounds read low 0.984 | locus YHR079C, strain IRE1, active compounds read low 1.03 | locus YHR094C, strain hxt1, active compounds read low 0.986 | locus YHR129C, strain ARP1, active compounds read low 1.01 | locus YHR142W, strain chs7, active compounds read low 0.963 | locus YHR200W, strain rpn10, active compounds read low 1 | locus YIL066C, strain RNR3, active compounds read low 1.04 | locus YIL073C, strain SPO22, active compounds read low 1.03 | locus YIL125W, strain kgd1, active compounds read low 0.986 | locus YIR030C, strain dcg1, active compounds read low 0.987 | locus YJL095W, strain BCK1 (second series), active compounds read low 0.999 | locus YJL095W, strain BCK1, active compounds read low 1 and 1.01 | locus YJL115W, strain asf1, active compounds read low 0.994 | locus YJL129C, strain trk1, active compounds read low 0.978 | locus YJL134W, strain LCB3, active compounds read low 1.01 | locus YJL154C, strain vps35, active compounds read low 0.991 | locus YJL164C, strain tpk1, active compounds read low 1.02 | locus YJL166W, strain qcr8, active compounds read low 0.953 | locus YJL168C, strain set2, active compounds read low 0.983 | locus YJL187C, strain SWE1 (second series), active compounds read low 0.987 | locus YJL187C, strain SWE1, active compounds read low 0.996 | locus YJR043C, strain POL32, active compounds read low 1.04

Source: PubChem BioAssay AID1159580 (chemical genetic matrix, 2015)
